PubChem BioAssay AID1347426 (Functional Genomics Laboratory (NCATS/FGL), 2020)
About 1,400 (4.5%) of roughly 31,000 sequences were called active.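 Rule for the calls: active = median seed-adjusted z-score above 1 or below -1; inactive = the rest.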 This excerpt belongs to a sample that is enriched for actives.

assay: Novel Modifiers of Survival Motor Neuron (SMN) Protein: Gene Identification via Genome-wide siRNA Screen; conditions: HEK293T SMN2-luciferase reporter, siRNA knockdown, 72 h; actives lie on both sides;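 note: luminescence tracks full-length SMN protein made from the SMN2 reporter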
Method in brief: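 Each of three siRNAs per gene is reverse-transfected (1 pmol) into reporter HEK293T cells whose luciferase output tracks SMN protein level. After 72 h culture, ONE-Glo luminescence is control-normalized, log10-transformed and MAD-standardized; Common Seed Analysis deprioritizes seed-driven hits.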

Question: With GCCGAAUCCUGAAGAGACATT against QTRTD1 as the sequence, how does the median seed-adjusted z-score read?
Answer: 0.377 (inactive)

Question: Which median seed-adjusted z-score does the source give for GGAGAAAAACUAUAUGAAUTT against ZNF585B here?
Answer: 0.158 (inactive)

Question: For CUUCAGUGCUGAUCAGGUATT against NDUFA2, which median seed-adjusted z-score is on record?
Answer: -0.694 (inactive)

Question: Which median seed-adjusted z-score does the source give for GCACCAUCGUCCUUGAACATT against DUOX1 here?
Answer: -1.09 (active)

Question: With GAAAUGACAUUAGCUGAUUTT against CLIC4 as the sequence, how does the median seed-adjusted z-score read?
Answer: -0.498 (inactive)

Question: Which median seed-adjusted z-score does the source give for CACCAGAUCUACCAGUUCATT against ADM here?
Answer: 0.65 (inactive)

Question: Which median seed-adjusted z-score does the source give for GGAAGAAAUUAGCUAAAAATT against MKI67IP here?
Answer: 0.426 (inactive)

Question: Which median seed-adjusted z-score does the source give for CAGAUAUGAUUGGUGUAAATT against CABP1 here?
Answer: -0.192 (inactive)

Question: With GUGCUAAAGAUCAUUGAUATT against TRIM32 as the sequence, how does the median seed-adjusted z-score read?
Answer: 0.109 (inactive)

Question: Which median seed-adjusted z-score does the source give for CAGUAUACCAUCUAACAGATT against CNTN1 here?
Answer: -0.796 (inactive)

Question: With GGUCUAGCCUUACACCUCATT against RAB3GAP2 as the sequence, how does the median seed-adjusted z-score read?
Answer: 0.0583 (inactive)

Question: With AGAUAUUUGUUAUCGCUGUTT against CNBP as the sequence, how does the median seed-adjusted z-score read?
Answer: -1.14 (active)

Question: Which median seed-adjusted z-score does the source give for CAUGGUCACUGCUAGUGUATT against MBOAT1 here?
Answer: -1.22 (active)

Question: Which median seed-adjusted z-score does the source give for GAAGAAAUGUUGUUCGAAUTT against KAL1 here?
Answer: 0.0824 (inactive)

Question: Which median seed-adjusted z-score does the source give for GCCCUGAACAAGUUGCUCATT against TRPV6 here?
Answer: -0.511 (inactive)

Question: Which median seed-adjusted z-score does the source give for GGACAUCCUGUCAUAGAAATT against UTP3 here?
Answer: -1.08 (active)

Question: With CCAUGAUACUCCACUCCCATT against GUCA2A as the sequence, how does the median seed-adjusted z-score read?
Answer: 0.121 (inactive)

Question: Which median seed-adjusted z-score does the source give for UGCGCAACCUUAAGAACAATT against PRAF2 here?
Answer: -0.326 (inactive)

Question: For GAAGGACUCUGCAUAUGAUTT against SLC2A14, which median seed-adjusted z-score is on record?
Answer: -1.09 (active)

Question: Which median seed-adjusted z-score does the source give for GGAGUUAUCUGGUGACAAUTT against UROS here?
Answer: -0.248 (inactive)

Question: Which median seed-adjusted z-score does the source give for CGAAAACAGGAGAUCAUUATT against CAMK2G here?
Answer: -0.107 (inactive)

Question: With CAGUCUUCACUGACAACUATT against VIP as the sequence, how does the median seed-adjusted z-score read?
Answer: 1.52 (active)

Question: For GCGCAUCUAUGAUGACGAUTT against UBA1, which median seed-adjusted z-score is on record?
Answer: 1.34 (active)

Question: With GAUAUUUGAUUGAUGUAGATT against DUSP11 as the sequence, how does the median seed-adjusted z-score read?
Answer: -0.0184 (inactive)

Question: For CGCCCAUUCUUCAAUGUCATT against SIAH1, which median seed-adjusted z-score is on record?
Answer: 1.5 (active)

Question: With GACUGUCUUUGAAAAGAGATT against HESX1 as the sequence, how does the median seed-adjusted z-score read?
Answer: 0.3 (inactive)

Question: Which median seed-adjusted z-score does the source give for GCUGCGUCAUUUUCGAAAATT against MOXD1 here?
Answer: -0.162 (inactive)

Question: For GCAGUAAUGUUGAUAUAGATT against VDAC3, which median seed-adjusted z-score is on record?
Answer: 0.646 (inactive)

Question: Which median seed-adjusted z-score does the source give for CAUGUGCAGUACAUCCAUATT against TIMP3 here?
Answer: -1.05 (active)

Question: With CAGAAUAAAUCACACCCUATT against INSL3 as the sequence, how does the median seed-adjusted z-score read?
Answer: -0.037 (inactive)

Question: Which median seed-adjusted z-score does the source give for CUGCUAAACUUGAACCGAATT against TM9SF2 here?
Answer: 1.09 (active)
